Experimental data taken from PubChem BioAssay.
Activity calls are given as the source filed them.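 The calls were made as follows, unless noted: active = inhibition of the reporter signal at or above 50%; inactive = inhibition below 50%.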

Assay: inhibitors of Sendai virus-induced IRF3 signaling, primary screen, TLR/RLR signaling modifier project, cell-based, Sendai virus stimulus, luciferase, 10K MLSCN set (AID 602276;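 active = inhibition at or above 50% at 10 µM; inactive = inhibition below 50%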;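 also: firefly luciferase from ISG56 promoter only with Renilla not read in this screen; 0% = Sendai virus plus DMSO and 100% = medium plus DMSO without virus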)
Settings: HEK293 RL24 IRF3 luciferase reporter, at 10 µM, hits give high values

inhibition, inactive:
CCOc1ccccc1-n1nnnc1SCC(=O)Nc1cc2oc3ccccc3c2cc1OC -7.46%
COc1ccccc1C1/C(=C(/O)c2ccccc2)C(=O)C(=O)N1CC(C)C (stereo not given) 11.4%
CCn1c(-c2cc(Br)ccc2O)n[nH]c1=S 8.59%
Cc1cc(C(=O)Nc2sc3c(c2C#N)CCCCC3)cs1 -33.9%
Cc1ccc(N2C(N)=NC(N)=NC23CCCC3)c(C)c1 10%
O=C1C2C3C=CC(C3)C2C(=O)N1Cc1ccccc1 (stereo not given) -1.99%
CCCN(CCC)C(=O)C1CCN(c2cc(C)nc3c(-c4ccc(OC)c(OC)c4)c(C)nn23)CC1 4.7%
Cc1c[nH]c2cccc(OCC(O)CNC(C)(C)C)c12 (stereo not given) 12.1%
O=C(NCCN1CCOCC1)c1ccc2c(c1)N(Cc1ccccc1F)C(=O)CS2 9.96%
O=C(NCc1ccc2c(c1)OCO2)c1ccc(NS(=O)(=O)c2ccc3c(c2)OCCO3)cc1 10.8%
CC(C)(C#N)Nn1cnnc1 11.7%
CC1=NC(Nc2nc(C)c3ccccc3n2)=NC(C)(C)C1 3.86%
O=C(CSCc1cccc(F)c1)N1CCN(c2ccccc2)CC1 -32.3%
CC(=O)N1CCN(c2ccc(NC(=O)c3ccc(C(C)(C)C)cc3)cc2)CC1 -19.2%
CC1(C)OC(=O)N(c2cccnc2)C1(C)O (stereo not given) 13.3%
Cc1cc(=O)oc2cc(OCC(=O)OCC(=O)N3CCc4ccccc43)ccc12 11%
CC1CCCN(c2ccc(C(=O)NCc3cccs3)cn2)C1 (stereo not given) -37.8%
CC(=O)c1c(OC(=O)c2ccco2)c2ccccc2n1C 12%
Cc1cc(/C=N/n2cnnc2)c(C)n1-c1cccc(Cl)c1 13.2%
COc1ccc2ccccc2c1CN1CCCC(CO)C1 (stereo not given) 16%
CCn1c(C(Cc2ccccc2)NC(=O)COC)nc2ccccc21 (stereo not given) 11%
CC(C)OC(=O)C1C2C=CC3(CN(Cc4cccs4)C(=O)C13)O2 (stereo not given) 20.6%
Cc1[nH]c(=O)[nH]c(=O)c1S(=O)(=O)N1CCCC(C(=O)NCc2ccco2)C1 (stereo not given) -2.81%
COc1ccc(OC)c(C2CC(=O)NC(SC)=C2C#N)c1 (stereo not given) 8.75%
COc1ccc(S(=O)(=O)NCc2ccc3c(c2)OCO3)cc1C(=O)O 9.22%
CC(=O)Nc1ccccc1OCc1nnc(-c2cccs2)o1 -27%
CCn1nnnc1SCC(=O)N1CCOCC1 14.6%
NC(=O)c1c(NC(=O)Cc2cccs2)sc2c1CCC2 -14.3%
COC(=O)C(C#N)C(=C1C(=O)CC(C)(C)CC1=O)c1ccc(O)cc1 (stereo not given) 9.88%
CCCCn1nnnc1NCc1cccs1 4.2%
CCOC(=O)N1CCC(n2c(SCC(=O)NCc3ccco3)nc3ccsc3c2=O)CC1 4.14%
CCC(=O)N1CCN(c2nc(-c3ccccc3)c3c(c2C#N)CCCC3)CC1 13.4%
c1nc(NCC2(N3CCOCC3)CCCCC2)c2ccsc2n1 -0.86%
CC(C)(C)NC(=O)Cn1nnnc1-c1nonc1N -5.7%
Nc1scc(-c2ccncc2)c1Cl -19.6%
COc1cccc(-n2c(CNc3ccc(F)cc3)nnc2SCC(N)=O)c1 15.9%
COc1ccc(CCNc2oc(-c3ccccc3OC)nc2C#N)cc1 -0.337%
CC1(C)CN=C(N2CCN(c3ncnc4sc5c(c34)CCCC5)CC2)S1 6.95%
CC(CN1CCCCC1)OC(=O)c1ccc2c(c1)OCO2 (stereo not given) 6.1%
CC(C)CCN(C)C1CCN(S(=O)(=O)c2ccc(F)cc2)CC1 10.6%

Assay: inhibitors of poly I:C-induced TLR3 signaling, primary screen, cell-based, poly I:C stimulus, luciferase, 10K MLSCN set (AID 602277)
Settings: HEK293-TLR3 RL24 IRF3 luciferase reporter, at 10 µM, hits give high values

inhibition, inactive:
CCOc1ccccc1-n1nnnc1SCC(=O)Nc1cc2oc3ccccc3c2cc1OC 15.7%
COc1ccccc1C1/C(=C(/O)c2ccccc2)C(=O)C(=O)N1CC(C)C (stereo not given) 20.6%
CCn1c(-c2cc(Br)ccc2O)n[nH]c1=S 9.74%
Cc1cc(C(=O)Nc2sc3c(c2C#N)CCCCC3)cs1 -119%
Cc1ccc(N2C(N)=NC(N)=NC23CCCC3)c(C)c1 18.1%
O=C1C2C3C=CC(C3)C2C(=O)N1Cc1ccccc1 (stereo not given) -2.25%
CCCN(CCC)C(=O)C1CCN(c2cc(C)nc3c(-c4ccc(OC)c(OC)c4)c(C)nn23)CC1 7.43%
Cc1c[nH]c2cccc(OCC(O)CNC(C)(C)C)c12 (stereo not given) 27.1%
O=C(NCCN1CCOCC1)c1ccc2c(c1)N(Cc1ccccc1F)C(=O)CS2 22.6%
O=C(NCc1ccc2c(c1)OCO2)c1ccc(NS(=O)(=O)c2ccc3c(c2)OCCO3)cc1 17.5%
CC(C)(C#N)Nn1cnnc1 21.2%
CC1=NC(Nc2nc(C)c3ccccc3n2)=NC(C)(C)C1 1.48%
O=C(CSCc1cccc(F)c1)N1CCN(c2ccccc2)CC1 -145%
CC(=O)N1CCN(c2ccc(NC(=O)c3ccc(C(C)(C)C)cc3)cc2)CC1 -42.5%
CC1(C)OC(=O)N(c2cccnc2)C1(C)O (stereo not given) 19.9%
Cc1cc(=O)oc2cc(OCC(=O)OCC(=O)N3CCc4ccccc43)ccc12 16.2%
CC1CCCN(c2ccc(C(=O)NCc3cccs3)cn2)C1 (stereo not given) -71.3%
CC(=O)c1c(OC(=O)c2ccco2)c2ccccc2n1C 1.24%
Cc1cc(/C=N/n2cnnc2)c(C)n1-c1cccc(Cl)c1 21.5%
COc1ccc2ccccc2c1CN1CCCC(CO)C1 (stereo not given) 35.4%
CCn1c(C(Cc2ccccc2)NC(=O)COC)nc2ccccc21 (stereo not given) 31.9%
CC(C)OC(=O)C1C2C=CC3(CN(Cc4cccs4)C(=O)C13)O2 (stereo not given) 32.2%
Cc1[nH]c(=O)[nH]c(=O)c1S(=O)(=O)N1CCCC(C(=O)NCc2ccco2)C1 (stereo not given) 24.8%
COc1ccc(OC)c(C2CC(=O)NC(SC)=C2C#N)c1 (stereo not given) 29%
COc1ccc(S(=O)(=O)NCc2ccc3c(c2)OCO3)cc1C(=O)O 20.8%
CC(=O)Nc1ccccc1OCc1nnc(-c2cccs2)o1 -28.6%
CCn1nnnc1SCC(=O)N1CCOCC1 8.47%
NC(=O)c1c(NC(=O)Cc2cccs2)sc2c1CCC2 -35.7%
COC(=O)C(C#N)C(=C1C(=O)CC(C)(C)CC1=O)c1ccc(O)cc1 (stereo not given) 10.9%
CCCCn1nnnc1NCc1cccs1 -0.68%
CCOC(=O)N1CCC(n2c(SCC(=O)NCc3ccco3)nc3ccsc3c2=O)CC1 23.6%
CCC(=O)N1CCN(c2nc(-c3ccccc3)c3c(c2C#N)CCCC3)CC1 44.4%
c1nc(NCC2(N3CCOCC3)CCCCC2)c2ccsc2n1 23.1%
CC(C)(C)NC(=O)Cn1nnnc1-c1nonc1N -10.1%
Nc1scc(-c2ccncc2)c1Cl -65.9%
COc1cccc(-n2c(CNc3ccc(F)cc3)nnc2SCC(N)=O)c1 24%
COc1ccc(CCNc2oc(-c3ccccc3OC)nc2C#N)cc1 12.4%
CC1(C)CN=C(N2CCN(c3ncnc4sc5c(c34)CCCC5)CC2)S1 5.35%
CC(CN1CCCCC1)OC(=O)c1ccc2c(c1)OCO2 (stereo not given) -0.512%
CC(C)CCN(C)C1CCN(S(=O)(=O)c2ccc(F)cc2)CC1 40.9%
